Measurements published in PMC4336329 (PLoS ONE, 2015).
In all, about 310,000 compounds went through this assay and about 14,000 (4.5%) showed an effect of 50% or more. The effect is printed as a negative number. The list comes from a sample in which strong results are over-represented; it also holds similar structures and randomly drawn compounds.

molecular target: human ether-à-go-go-related gene (hERG) potassium channel (human, UniProt Q12809); test: primary screen, population patch clamp on CHO cells stably expressing hERG; higher = less effect of the substance
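Further: peak tail current of the secondary pulse compared with the same well before compound.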

Chain of human ether-à-go-go-related gene (hERG) potassium channel (Q12809 whole entry, looked up): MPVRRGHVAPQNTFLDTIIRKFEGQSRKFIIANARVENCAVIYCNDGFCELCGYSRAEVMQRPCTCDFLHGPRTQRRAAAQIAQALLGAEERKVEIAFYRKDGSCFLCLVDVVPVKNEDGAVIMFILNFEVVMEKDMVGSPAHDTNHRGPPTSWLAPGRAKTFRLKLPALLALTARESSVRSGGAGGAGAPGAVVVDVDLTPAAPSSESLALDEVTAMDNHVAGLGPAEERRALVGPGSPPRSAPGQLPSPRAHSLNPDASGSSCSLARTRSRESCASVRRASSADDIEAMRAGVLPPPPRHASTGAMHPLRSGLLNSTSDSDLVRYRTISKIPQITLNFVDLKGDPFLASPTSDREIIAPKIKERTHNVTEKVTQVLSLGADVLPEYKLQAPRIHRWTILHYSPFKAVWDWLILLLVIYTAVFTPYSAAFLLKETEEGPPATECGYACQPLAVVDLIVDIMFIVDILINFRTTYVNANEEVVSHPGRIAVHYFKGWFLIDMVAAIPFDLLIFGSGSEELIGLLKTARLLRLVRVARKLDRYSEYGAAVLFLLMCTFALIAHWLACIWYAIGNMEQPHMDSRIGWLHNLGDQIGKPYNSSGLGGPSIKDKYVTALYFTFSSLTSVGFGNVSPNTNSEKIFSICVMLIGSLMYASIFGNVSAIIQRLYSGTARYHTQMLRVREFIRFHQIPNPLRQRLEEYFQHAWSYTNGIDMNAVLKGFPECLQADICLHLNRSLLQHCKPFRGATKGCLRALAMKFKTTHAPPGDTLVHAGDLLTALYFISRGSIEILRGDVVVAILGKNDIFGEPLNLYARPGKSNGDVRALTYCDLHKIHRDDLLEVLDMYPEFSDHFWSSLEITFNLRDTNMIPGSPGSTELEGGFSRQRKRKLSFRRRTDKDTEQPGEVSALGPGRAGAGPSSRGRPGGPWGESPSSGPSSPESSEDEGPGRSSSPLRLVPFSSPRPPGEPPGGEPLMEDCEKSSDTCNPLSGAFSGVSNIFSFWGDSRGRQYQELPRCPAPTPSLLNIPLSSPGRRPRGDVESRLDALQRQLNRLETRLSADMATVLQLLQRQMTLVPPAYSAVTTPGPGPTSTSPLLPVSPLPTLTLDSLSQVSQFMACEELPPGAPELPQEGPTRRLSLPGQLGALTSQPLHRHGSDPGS

In order of rising “hERG current change (%, negative = inhibition) at 10uM” value:
1. COc1ccc(NC(=S)N(CCCN2CCC(C)CC2)Cc2cccs2)cc1Cl  -73.1%
2. O=C(NCC1(N2CCCCC2)CCCCC1)c1cccc(S(=O)(=O)Nc2ccc(F)cc2)c1  -64%
3. COc1ccc(NS(=O)(=O)c2cccc(C(=O)NCC3(N4CCCCC4)CCCCC3)c2)cc1  -55.4%
4. COc1ccc(S(=O)(=O)NCc2cccnc2)cc1C(=O)Nc1ccccc1  -47.9%
5. O=C(NCC1(N2CCOCC2)CCCCC1)c1cccc(S(=O)(=O)Nc2ccc(F)cc2)c1  -44.1%
6. COc1ccc(NS(=O)(=O)c2cccc(C(=O)NCC3(N4CCOCC4)CCCCC3)c2)cc1  -36.7%
7. COc1ccc(NC(=S)NCCN2CCC(C)CC2)cc1Cl  -30.5%
8. COc1ccc(NS(=O)(=O)c2cccc(C(=O)N3CCCCCCC3)c2)cc1  -28.9%
9. Cn1c(Cn2nnc3ccccc32)nnc1SCC(=O)N1c2ccccc2Sc2ccccc21  -22.1%
10. CCC(c1nnnn1C1CCCCC1)N1CCN(C(=O)c2ccco2)CC1.Cl (stereo not shown)  -11.4%
11. CC(=O)Nc1ccc(NC(=O)c2ccc(N(Cc3ccccc3C)S(C)(=O)=O)cc2)cc1  -7.68%
12. COc1ccc(NC(=S)N(CCCN2CCCC2)Cc2cccn2Cc2ccc(Cl)cc2)cc1Cl  -6.98%
13. C/C(=N\NC(=O)Cn1cc([N+](=O)[O-])cn1)c1ccc(O)cc1  -5.56%
14. O=C(c1cccc(S(=O)(=O)Nc2ccc(F)cc2)c1)N1CCCC1  -3.1%
15. S=C(Nc1ccccc1)N1CCN(C2CCCCC2)CC1  -2.89%
16. O=C(OCCN=C1NS(=O)(=O)c2ccccc21)c1ccncc1  -1.44%
17. Cc1ccccc1NC(=O)Cn1nnc(S(=O)(=O)c2ccc(C(C)(C)C)cc2)c1N  4.35%
18. CC(=O)NC12CC3CC(C1)CC(C(=O)Nc1nccs1)(C3)C2  6.58%
19. CC(OC(=O)Cn1cnc2c1c(=O)n(C)c(=O)n2C)C(=O)NC1CCCCC1C (stereo not shown)  15.4%
20. COc1cc(/C=C2\C(=O)NN(c3ccccc3)C2=O)cc([N+](=O)[O-])c1O  22%
21. COc1cc(/C=N/Nc2cccc(C)c2)ccc1OC(=O)c1ccco1  23.4%
22. O=C(N/N=C/c1coc2ccccc2c1=O)c1cccc([N+](=O)[O-])c1  26.8%
